Source: PubChem
Compounds with a hit are over-represented: about 4.3% of the library has one in this group of screens.
SW480 rerep: A quantitative high throughput screen for small molecules that induce DNA re-replication in SW480 colon adenocarcinoma cells; SW480 DNA re-replication, Hoechst DNA content imaging, 48 h; AID 624297, 2012; hit rate 1.8% among 340,000; Potency, µM (series often up to 46.1 µM), most hits filed as activators; further: nearly all actives have a fitted effect of over 55% in size
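Readout is total intensity of Hoechst-stained nuclei, excited at 405 nm and collected at 500-530 nm. Compound treatment lasted 48 hr at 37 C in 5% CO2 before staining.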
Giardia kill: Small Molecules that selectively kill Giardia lamblia: qHTS. AID 540267, 2011. Giardia lamblia trophozoite viability. activity change, % at 7.66 µM, hits read low. hit rate 0.15% among 340,000; in the data active means activity change below about -80%; inconclusive means between about -30% and that limit;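 further: parasites exposed to compound for two days anaerobically before the ATP read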
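Luminescence from cellular ATP indicates surviving trophozoites (100 cells/well) following 48 hrs anaerobic compound treatment at 37 deg C; signal develops 15-30 min at room temperature.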
MCF10A rereplic: A quantitative high throughput screen for small molecules that induce DNA re-replication in MCF 10a normal breast cells. MCF 10A DNA re-replication, Hoechst nuclear intensity, 48 h. Potency, µM (highest dose often 46.1 µM), usual class: activators. hit rate 2.9% among 350,000. AID 624296, 2012; further: nearly all actives have a fitted effect of over 50% in size
uPA generation: qHTS for Inhibitors of Cell Surface uPA Generation; Potency, µM (doses to about 38.3 µM), usual class: inhibitors; cell surface uPA generation assay, qHTS; hit rate 0.31% among 330,000; active means well fitted inhibition curve with a large enough effect; inconclusive means small, poorly fitted or top-dose-only effect; inactive means no such curve, though single readings can be large or run the other way; tested in mouse RAW 264.7 cells; further: nearly all actives have a fitted effect of over 55% in size
Hits are given with their value; i = inactive; ? = inconclusive; nt = no result shown; ! = a repeat was not active; [ ] = another dose, or the depositor's remark. Unless noted, the call rests on the fitted dose curve; in most records, active means well fitted activation curve with a large enough effect; inconclusive means small, poorly fitted or top-dose-only effect; inactive means no such curve, though single readings can be large or run the other way.

SMILES	SW480 rerep	Giardia kill	MCF10A rereplic	uPA generation
CC(=O)Nc1ccc(NC(=O)CSc2nnc(N)n2-c2ccccc2)cc1	i	i	i	i
CCOC(=O)CSc1nnc([C@H](Cc2ccccc2)NC(=O)OC(C)(C)C)o1	i	i	i	nt
O=C(Cc1cccs1)Nc1ccc(Cl)c(S(=O)(=O)N2CCOCC2)c1	5.8µM	i	i	i
CCc1nccn1C(=O)c1cnn2c(C(F)F)cc(-c3ccc(C)cc3)nc12	?	i	18µM	i
O=C(O)/C=C/C(=O)c1ccc2c(c1)CCc1ccccc1-2	4.1µM	i	3.7µM	5µM
Cc1cccc(NC(=O)CSc2nc3ccccc3nc2N2CCCCC2)c1	i	i	?	i
CCC(C)NC(=O)c1ccc2nc(-c3ccco3)c(-c3ccco3)nc2c1 (centres undefined)	nt	i	nt	nt
O=C(N/N=C/c1c[nH]c2ccccc12)c1cc(-c2ccc(-c3ccccc3)cc2)n[nH]1	?	i	15µM	nt
CCN(CC)CCNc1nc2c(c(=O)n(C)c(=O)n2C)n1C/C=C(/C)Cl	i	i	16µM	i
Cc1cc(C)c(C)c(S(=O)(=O)N2CCN(c3ncnc4ccccc34)CC2)c1C	i	i	18µM	?
CCOc1ccc(NC(=O)C(CC(=O)O)Cc2ccccc2)cc1 (centres undefined)	i	i	i	i
CC(C)NS(=O)(=O)c1ccc(NCCCn2ccnc2)c([N+](=O)[O-])c1	i	i	i	i
O=C(NCCN1C(=O)S/C(=C\c2ccc(OC(F)F)cc2)C1=O)c1cnccn1	5.8µM	i	5.8µM	i
O=C(CSc1nc2ccccc2c(=O)n1CCCN1CCOCC1)Nc1ccccc1OC(F)F	i	i	i	i
CCNC(=O)c1c(NC(=O)c2cc(-c3cc(C)cc(C)c3O)n[nH]2)sc2c1CCCC2	i	i	6.5µM	i
COc1ccc(-c2nc3ccccc3c(C(=O)Nc3ccc(S(=O)(=O)Nc4cc(C)on4)cc3)c2C)cc1	?	i	18µM	i
CCN(CC)S(=O)(=O)c1cccc(NC(=O)c2cccc(S(=O)(=O)N3CCCC3)c2)c1	i	i	?	i
O=C1C=C(NCCc2cc(Br)c(O)c(Br)c2)C(=O)c2ncccc21	3.7µM	i	?	i
CCOc1ccc(S(=O)(=O)N2CCN(c3ccc(C)cc3C)CC2)cc1	i	i	i	i
CC(C)(C)c1ccc(OCC(=O)Nc2ccncc2)c(Br)c1	i	i	15µM	?
O=C(CCN1CCN(CCO)CC1)Nc1ccccc1	i	i	0.65µM	i
CCc1nc(Sc2nnnn2-c2ccccc2)c2c3c(sc2n1)CCCC3	?	i	18µM	i
Cc1ccc(NC(=O)c2cccnc2)c([N+](=O)[O-])c1	?	i	?	3.5µM
CCS(=O)(=O)N1CCCC(C(=O)NC2CCCCC2)C1 (centres undefined)	i	i	i	i
CCOC(=O)c1[nH]c(C)c(C(=O)Nc2ccc(C)cc2C)c1C	10.3µM	i	13µM	2.51µM
SMILES	SW480 rerep	Giardia kill	MCF10A rereplic	uPA generation
CC(C)Cn1c2c(c(=O)[nH]c1=O)C(C(F)(F)F)(C(F)(F)F)N=C(CCC1CCCCC1)N2	i	i	16µM	i
CC(=O)C1=C(O)C(=O)N(c2nccs2)C1c1ccccc1F (centres undefined)	i	i	i	i
O=C(NCc1cccnc1)c1cccc(S(=O)(=O)Nc2ccc(F)cc2)c1	i	i	i	i
CCOc1ccc(/C=C2\SC(=O)N(CCNC(=O)C3COc4ccccc4O3)C2=O)cc1OC (centres undefined)	i	i	?	i
C[C@](N)(Cc1ccc(O)c(O)c1)C(=O)O	2.8µM!	i	i	i
COc1cccc(/C=N/NC(=O)CCn2c3ccccc3c3ccccc32)c1	i	i	i	i
COc1cc(/C=C2\SC(c3ccc(C)cc3)=NC2=O)cc(OC)c1O	i	i	?	i
COc1cccc(/C=N/NC(=O)c2cc(-c3ccccn3)nc3ccccc23)c1O	1.6µM	i	i	i
CC(c1ccccc1)N1C(=O)/C(=C/c2ccncc2)SC1=S (centres undefined)	16µM	i	16µM	?
CCCCNc1c(-c2ccc(SC3CCCCC3)c(OC)c2)nc2ccc(Cl)cn12	i	i	?	i
COc1cc2c3nnc(-c4ccc(F)cc4)c-3cn(Cc3ccccc3F)c2cc1OC	?	i	9.2µM	i
COc1ccccc1C(=O)NCC1CCN(c2ccc(S(=O)(=O)N3CCOCC3)cc2)CC1	i	i	6.51µM	i
O=C(NCC(c1ccco1)N1CCCC1)c1cc2cc(Cl)ccc2o1 (centres undefined)	i	i	?	i
COc1cc(/C=C2\Oc3cc(O)ccc3C2=O)ccc1O	i	i	?	6.31µM
O=C(N/N=C/c1ccccn1)c1cc(C2CC2)nc2ccccc12	?	i	i	i
CCN(Cc1nc2ccccc2c(=O)[nH]1)Cc1nc2cc(OC)c(OC)cc2c(=O)[nH]1	i	i	i	i
COc1ccc(C(=O)NC23CC4CC(CC(C4)C2)C3)cc1	i	i	i	i
CC(C)=CCC/C(C)=C/CNC(=O)C[C@H]1C[C@H](C(=O)N2CCOCC2)[C@@]2(CCC3CCCC3)c3[nH]c4cc(-c5ccco5)ccc4c3CCN2C1=O	i[9.22 µM]	i	i	i
O=C(CSC1=NCCS1)NCc1ccco1	?	i	23µM	i
CCc1cc(-c2[nH]ncc2-c2ccc(OC)cc2)c(O)cc1O	i	i	i	i
CCc1ccc(C(=O)/C=C/c2ccc([N+](=O)[O-])o2)cc1	i[9.22 µM]	?	8.91µM	i
CCN(CC(=O)NCc1ccc(Cl)cc1)C(=O)c1sccc1C	i	i	i	i
N#Cc1ccc(-c2ccco2)nc1SCC(=O)c1ccc(Cl)cc1	i	i	7.9µM	i
C[C@@]12C(=O)Nc3ccc(Br)cc3C(=O)N1[C@H]1c3cc(Br)ccc3OC[C@@H]1[C@@H]2c1ccccc1	?	?	i	i
CSc1nsc(/C=C/Nc2ccc(F)cc2)c1C#N	i	i	?	i
SMILES	SW480 rerep	Giardia kill	MCF10A rereplic	uPA generation
COc1ccc(CNC(=O)[C@H](Cc2c[nH]c3ccccc23)NC(=O)[C@@H]2Cc3ccccc3CN2)cc1	i	i	i	i
O=C1OCCN1C(=O)[C@H]1[C@H](c2ccc(Cl)cc2)C(c2ccccc2)=NN1c1ccccc1	?	i	?	i
COc1ccccc1NC(=O)N1CCN(c2ccnc3cc(Cl)ccc23)CC1	i	i	i	i
COc1ccc2nc(C)cc(N/N=C/c3ccccc3)c2c1	16µM	i	23µM	i
CC(=O)C1=C(O)C(=O)N(c2ccc(Br)cn2)C1c1ccc(F)cc1 (centres undefined)	7.3µM	i	i	i
CC(C)CN(C(=O)c1cccc(S(=O)(=O)N2CCN(c3ccc(F)cc3)CC2)c1)C1CCS(=O)(=O)C1 (centres undefined)	i	i	i	i
CCNc1nc2c(c(=O)n(C)c(=O)n2C)n1CCCc1ccccc1	23µM	i	?	i
Cc1cccc(C)c1NC(=O)CN1CCN(C(=O)c2ccc(OCc3cn4ccccc4n3)cc2)CC1	i	i	i	i
O=C(N/N=C/c1ccccn1)c1cc(-c2ccc3ccccc3c2)n[nH]1	?	i	?	i
COCCCNC(=O)c1ccccc1N(Cc1ccccc1)S(=O)(=O)c1ccccc1	i	i	i	i
